# This is one part of a sample in which hits are shown more often than they occur.
# HT1080 IDH1KD tx = HT-1080 IDH1 knockdown cell toxicity (counter line) | HT-1080 IDH1 knockdown viability, ATP luminescence, 48 h | Potency, µM (titrated, usually from 46.1 µM), for inactives: at the top dose activity, negative = toxicity, most hits filed as cytotoxic | 2% of 360,000 active;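 also: potency is read from the fitted curve at half-maximal effect; 0% = DMSO wells and -100% = cell-free medium wells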
#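 % activity derives from luminescence (CellTiter-Glo), normalised to DMSO and no-cell wells. HT-1080-IDH1KD cells, 750/well, had 48 h compound exposure at 37 °C.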
# TDP1 cell CPT = growth inhibition of DT40 Tdp1-/-;hTDP1 cells with camptothecin (screen for TDP1 inhibitors). chicken DT40 Tdp1-/-;hTDP1 cells + 20 nM CPT, ATP luminescence, 48 h. Potency, µM (series often up to 46.2 µM), without a hit: at the highest dose activity change, negative = growth inhibition, actives largely listed as inhibitors. 12% of 420,000 active. AID 686979; also: potency is read from the fitted curve at half-maximal effect; nearly all actives have a fitted effect of over 55% in size
#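 Cell growth measured by CellTiter-Glo luminescence after a minimum 48 h, 37 C compound exposure with 20 nM CPT in Tdp1-knockout DT40 cells stably expressing hTDP1, seeded 400/well; qHTS titration format.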
# ALOX12 inh = ALOX12 (human) lipoxygenase inhibition. P18054. Potency, µM (doses to about 108 µM), for the others: at the highest dose activity change, negative = inhibition, most hits filed as inhibitors. 1.1% of 580,000 active. purified 12hLO, xylenol orange hydroperoxide absorbance. AID 1671190; also: potency is read from the fitted curve at half-maximal effect
# Target sequence (P18054 whole entry, looked up): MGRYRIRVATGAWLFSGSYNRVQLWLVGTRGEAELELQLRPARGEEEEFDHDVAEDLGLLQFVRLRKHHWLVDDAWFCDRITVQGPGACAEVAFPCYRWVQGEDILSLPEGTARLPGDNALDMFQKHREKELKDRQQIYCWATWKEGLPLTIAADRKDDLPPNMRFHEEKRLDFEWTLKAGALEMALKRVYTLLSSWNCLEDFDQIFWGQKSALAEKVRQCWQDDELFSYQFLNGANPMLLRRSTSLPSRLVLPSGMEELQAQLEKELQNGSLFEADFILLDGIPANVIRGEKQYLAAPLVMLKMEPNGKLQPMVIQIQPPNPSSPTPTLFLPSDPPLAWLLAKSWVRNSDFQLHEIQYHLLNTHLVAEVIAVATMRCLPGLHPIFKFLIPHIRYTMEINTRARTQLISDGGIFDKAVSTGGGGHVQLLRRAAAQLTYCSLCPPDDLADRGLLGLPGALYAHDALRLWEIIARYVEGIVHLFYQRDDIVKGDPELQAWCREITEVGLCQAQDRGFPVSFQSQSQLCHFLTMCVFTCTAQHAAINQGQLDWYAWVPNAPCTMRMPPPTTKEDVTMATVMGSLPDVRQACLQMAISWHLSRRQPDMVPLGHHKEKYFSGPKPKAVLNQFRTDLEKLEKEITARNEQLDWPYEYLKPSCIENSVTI
#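 Purified human 12hLO at 150 nM in 25 mM Hepes, 0.01% Triton X-100, pH 7.0, preincubated 15 min at room temperature with compound. Reaction started with 40 uM arachidonic acid, 30 min at room temperature. Hydroperoxide measured by Fe-xylenol orange, 573/405 nm absorbance ratio.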
# DT40 TDP1 no CPT = qHTS for Inhibitors of human tyrosyl-DNA phosphodiesterase 1 (TDP1): qHTS in cells in absence of CPT. DT40 Tdp1-/- hTDP1 cells, no CPT, ATP luminescence, 48 h. 15% of 420,000 active. Potency, µM (titrated, usually from 46.2 µM), for inactives: at the highest dose activity change, negative = growth inhibition, hits mostly inhibitors; also: potency is read from the fitted curve at half-maximal effect; nearly all actives have a fitted effect of over 55% in size
#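 Growth kinetics read by CellTiter-Glo luminescence after ≥48 hr at 37 °C. Cells: DT40 Tdp1-/- stably carrying human TDP1, 400 per well, compound exposure in the absence of CPT (DMSO vehicle).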
# IL1B secr inh = blocks inflammasome-driven IL-1 beta release. 4.7% of 360,000 active. AID 743279. activity change, % at 57.5 µM. THP-1 LPS/ATP IL-1B secretion, AlphaLISA, 16 h; active compounds read low; in the data active = activity change below about -50%; inconclusive = mostly about -30% to -49%
#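 Secreted IL-1B measured by AlphaLISA bead assay after 16 h compound exposure of THP-1 cells; compounds (final up to 57.5 uM) added 1 h before LPS (250 ng/mL) and ATP (1.25 mM) stimulation; lower signal means less secretion.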
# HT1080-NT tox = kills 2HG-producing HT-1080-NT fibrosarcoma cells | 1.6% of 360,000 active | HT-1080-NT fibrosarcoma viability, CellTiter-Glo ATP luminescence, 48 h | Potency, µM (titrated, usually from 46.1 µM), for the others: at the top dose activity, negative = less viability, most hits filed as cytotoxic;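 also: NT is the 2HG producing partner of a matched IDH1 knockdown line; potency is read from the fitted curve at half-maximal effect; 0% = DMSO-treated cells and -100% = media-only wells without cells; nearly all actives have a fitted effect of over 55% in size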
#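 Read-out is CellTiter-Glo luminescence after 10 minutes at room temperature, following 48 hours' compound treatment of HT-1080-NT cells (750 cells/well, RPMI, 5% FBS, 37 degrees C).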
# Starred values were filed as active, the others as inactive; i = inactive; ? = inconclusive; · = no result given; [ ] = dose if it differs, or a comment. Unless noted, calls follow the shape of the dose curve; as a rule, active = well fitted curve in the direction sought with a large enough effect; inconclusive = small, poorly fitted or top-dose-only effect, or another doubt; inactive = no such curve, though single readings can be large; an effect the other way counts as inactive or inconclusive. Unless noted, % is scaled to controls: 0 for no effect and ±100 for the full control effect.
SMILES,HT1080 IDH1KD tx,TDP1 cell CPT,ALOX12 inh,DT40 TDP1 no CPT,IL1B secr inh,HT1080-NT tox
O=C1CCC(C(=O)N(CC2CCN(Cc3ccccc3F)CC2)CC2CCCO2)=NN1 (stereo not drawn),·,·,23%,·,·,·
Cc1ccc(N(CC(=O)NCC2CCCO2)S(=O)(=O)c2ccc(C)cc2)cc1 (stereo not drawn),·,·,-24%,·,·,·
CC1CCN(S(=O)(=O)c2ccc(-c3nc(C#N)c(NCCCN4CCOCC4)o3)cc2)CC1,·,·,10%,·,·,·
O=C(CSc1nc(=O)n(Cc2ccncc2)c2c1CCC2)Nc1ccc2c(c1)OCO2,·,·,31%,·,·,·
Cc1ccc(C(=O)Nc2nc(-c3ccccc3)c(-c3ccccc3)o2)cc1,?,21µM*,-5%,18µM*,-9,-4%
Cc1sc2ncn(CC(=O)N3CCN(c4ccccc4)CC3)c(=O)c2c1S(=O)(=O)N1CCN(c2ncccn2)CC1,·,?,0%,?,·,·
CC(C)c1ccc(-c2csc(NC(=O)c3cccs3)c2C(=O)O)cc1,?,?,-20%,?,0,?
COC1CCN(C(=O)Cc2c[nH]c3ncc(-c4cnn(C)c4)cc23)CC1,·,·,0%[176 µM],·,·,·
CN(C)CCCN(C(=O)c1ccc(S(=O)(=O)N(C)Cc2ccccc2)cc1)c1nc2c(F)cccc2s1,-27%,?,?,-7%,-96*,?
COc1ccc(C2C(C#N)=C(SC)NC3=C2C(=O)CC(C)(C)C3)cc1 (stereo not drawn),-13%,6.5µM*,?,8.2µM*,-15,-8%
CCN(CC)S(=O)(=O)c1ccc(Cl)c(C(=O)NC2CCN(Cc3ccccc3)CC2)c1,2%,16µM*,20%,13µM*,-9,-1%
COC[C@@H]1CN(C(=O)c2ccc3ncccc3c2)C[C@H]1c1ccncc1,·,·,-5%,·,·,·
COc1ccc(CCNC(=O)c2ccc3c(c2)N=C(C)c2ccccc2S3)cc1OC,·,?,-31%,?,·,·
CCCc1ccc(C(=O)NNC(=O)c2ccc(Br)cc2)cc1,9%,-1%,-12%,-12%,i,1%
Cc1ccc(C(=O)N2CCN(c3nnc4cccc(C)n34)CC2)cc1F,·,·,-3%,·,·,·
CCN(CC)c1ncn(Cc2c(Cl)cccc2Cl)c2ncnc1-2,?,?,-12%,15µM*,-7,-28%
CCCNc1nc(NCc2ccccc2OC)c2cnn(C)c2n1,·,15µM*,40µM*,13µM*,·,·
CCOC(=O)c1c(NC(=O)CSc2nc3ccc(OC)cc3[nH]2)sc2c1CC(C)(C)NC2(C)C,-25%,?,?,?,-94*,1%
CCCC[n+]1c(NCc2cc(Br)cc(Br)c2[O-])[nH]c2ccccc21,·,·,-7%,·,·,·
COc1cc(C(=O)Nc2ccc(S(=O)(=O)N(C)c3ccccc3)cc2)cc(OC)c1OC,-13%,16µM*,15%,?,?,-2%
c1ccc2c(c1)OCCOCCOc1ccccc1OCCO2,·,·,-55%,·,·,·
O=C(NC1CCCCC1)N1CCN(c2ccc([N+](=O)[O-])cc2)CC1,-2%,13µM*,i,?,?,-4%
O=C(c1ccco1)N(CC1CCCO1)c1nc(-c2ccccc2)cs1 (stereo not drawn),?,?,-14%,23µM*,-10,?
Cn1c(=O)nc2n(Cc3ccccc3)c3cccc(Cl)c3cc-2c1=O,20%,?,-25%,29µM*,11,15%
Cc1nc2c(oc3ccccc32)c(C)c1C(=O)c1ccc(Cl)cc1,·,·,-29%,·,·,·
SMILES,HT1080 IDH1KD tx,TDP1 cell CPT,ALOX12 inh,DT40 TDP1 no CPT,IL1B secr inh,HT1080-NT tox
O=C(CSc1nnc(-c2ccncc2)n1-n1cccc1)Nc1ccc2c(c1)OCO2,·,·,-10%,·,·,·
COc1cc(C(=O)N2CCCC(C)(C(=O)NS(=O)(=O)C3CC3)C2)cc(OC)c1OC (stereo not drawn),12%,1.6µM*,2%,0.92µM*,-16,19%
CCCCN1C(=S)NC[C@@H]1c1ccccc1,2%,-14%,-22%,-19%,10,15%
O=C(Cc1cccc(F)c1)N1CCn2c(nnc2[C@@H]2C[C@@H](O)CN2Cc2ccccc2)C1,·,·,23%,·,·,·
Nc1nc(Nc2ccc(Cl)cc2)nc(-c2cc3ccccc3o2)n1,·,·,1%,·,·,·
O=C(NC(=S)NNC(=O)c1ccccc1O)c1ccc(F)cc1,?,?,?,?,51,?
O=C(O)c1cccc(-n2cccc2/C=C2\NC(=O)N(Cc3ccc(F)cc3)C2=O)c1,-9%,?,40µM*,?,0,-15%
COc1cc2cc(C(=O)N/N=C/c3ccccc3Cl)[nH]c2cc1OC,-3%,?,0%,23µM*,-58*,0%
Cc1ccc(-n2ncc(C(=O)NCCN3CCc4ccccc4C3)c2C2CCN(C(=O)OC(C)(C)C)CC2)c(C)c1,·,?,-23%,?,·,·
O=C(Nc1ccc2c(c1)CCC2)c1cccs1,-13%,-23%,?,-29%,-63*,0%
CCN(CC)CCOC(=O)c1ccc(NC(=O)c2nn(-c3ccc(C)cc3)c(=O)c3c2c2ccccc2n3C)cc1,·,1.2µM*,?,0.58µM*,·,·
CCOC(=O)C1(Cc2ccc(Cl)cc2)CCN(Cc2cn(CC)nc2C)CC1,7%,16µM*,4%,?,?,-2%
COc1ccc(Oc2coc3cc(OC(=O)N4CCOCC4)ccc3c2=O)cc1,-3%,16µM*,8%,?,12,4%
Cc1ccc(NS(=O)(=O)c2c[nH]c3ccc([N+](=O)[O-])cc23)cc1,·,·,-22%,·,·,·
O=C(c1ccc(Cl)c(Cl)c1)N1CCC(=O)N(C(COCc2ccccc2)Cc2ccccc2)CC1 (stereo not drawn),?,16µM*,?,23µM*,?,?
CCOC(=O)C1(Cc2ccccc2F)CCCN(C(=O)c2ccc3ncccc3c2)C1 (stereo not drawn),·,·,35%,·,·,·
O=C(CCN1C(=O)/C(=C\c2cccc(Br)c2)SC1=S)N1CCOCC1,-1%,6.5µM*,1%,6.5µM*,?,0%
CCOc1ccc(-c2nnc(SCC(=O)NC3CCCCC3)nc2-c2ccc(OCC)c(OC)c2)cc1OC,·,-6%,8%,-27%,·,·
